HCV inhibitor = inhibitors of hepatitis C virus infection; Huh7.5.1 HCVcc-Cre infection, luciferase reporter, 44 h; Potency, µM (titrated, usually from 41.8 µM), for the others: at the top dose activity change, negative = inhibition, actives largely listed as inhibitors; 3.4% of 340,000 active; active = well fitted inhibition curve with a large enough effect; inconclusive = small, poorly fitted or top-dose-only effect, or another doubt; inactive = no such curve, though single readings can be large or run the other way; note: potency is the fitted concentration of half-maximal effect
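Antiviral activity was scored by luciferase reporter output from cells infected with HCVcc-Cre (~0.5 moi) in presence of compound, 44 h infection period, cells seeded 1,000/well 4 h prior.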
HCMV inh = inhibitors of human cytomegalovirus; 4.5% of 410,000 active; HFF cells, HCMV-luciferase reporter, 72 h; stronger effect = lower value; AID 1259415; activity change, negative = inhibition, % at 57.5 µM; in the data active = activity change below about -60%; inconclusive = no clear call, values can overlap the other calls; inactive = above about -39%
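Luciferase read-out from HCMV-luciferase-infected HFFs (MOI 1 PFU/cell) 72 h post infection at 37C; compounds added after 16 h cell attachment; activity normalized between buffer-only basal and Salinomycin (10uM) inhibitor controls.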
Vaccinia mCherry = inhibitors of vaccinia virus infection (mCherry reporter signal); Vaccinia virus mCherry reporter infection, fluorescence; AID 720579; Potency, µM (highest dose often 36.5 µM), for inactives: at the top dose activity change, negative = inhibition, usual class: inhibitors; 0.63% of 310,000 active; calls by dose curve; tested in A549 cells; note: potency is the fitted concentration of half-maximal effect; nearly all actives have a fitted effect of over 35% in size
FMDV inh = foot and mouth disease virus antiviral activity | 1.2% of 410,000 active | FMDV antiviral cell-based qHTS | AID 1159524 | Potency, µM (series often up to 57.9 µM), inactives show top-dose activity change, negative = inhibition, actives largely listed as inhibitors; calls by dose curve; tested in HEK293T cells; note: read-out not given here; potency is the fitted concentration of half-maximal effect; nearly all actives have a fitted effect of over 45% in size
Vaccinia Venus = vaccinia inhibition (Venus reporter). Vaccinia virus Venus reporter expression, fluorescence. Potency, µM (titrated, usually from 36.5 µM), inactives show top-dose activity change, negative = inhibition, actives largely listed as inhibitors. 0.46% of 330,000 active; calls by dose curve; tested in A549 cells; note: potency is the fitted concentration of half-maximal effect; nearly all actives have a fitted effect of over 30% in size
* = called active by the depositor; i = inactive; ? = inconclusive; · = no result shown; + = active, no number; [ ] = remark or other dose. Sampled rows, rich in hits. Any-hit rate of the full collection: about 7.3%. % is set by controls: 0 for no effect and ±100 for the full control effect.

SMILES	HCV inhibitor	HCMV inh	Vaccinia mCherry	FMDV inh	Vaccinia Venus
COc1ccccc1NC(=O)COC(=O)CCC(=O)c1cccs1	7%	28	-9%	-17%	-2%
CN1C2CCC1/C(=C/c1ccccn1)C(=O)/C2=C\c1ccccn1	3.5µM*	-101*	2.5µM*	4µM*	6.3µM*
COc1ccc(NC(=O)Nc2cccc([N+](=O)[O-])c2)cc1Cl	?	-100*	?	?	?
CC1(C(=O)NCc2ccccc2Br)CCN1Cc1c(F)cccc1F (centres undefined)	·	-61*	i	-17%	-3%
COc1ccc(C(=O)NN/C=C/C(=O)c2ccc(Br)cc2)cc1	·	49	-6%	-26%	-16%
CCOc1cc(/C=C(\C#N)C(=O)Nc2ccc(C)cc2)ccc1OCc1cc(=O)n2nc(CC)sc2n1	·	4	0%	-12%	-8%
CCn1c2ccccc2c2cc(CNCc3ccc(OC)cc3OC)ccc21	13µM*	-30	·	-61%	·
CC1CCN(Cc2c(C(=O)N/N=C/c3ccccc3O)nnn2-c2nonc2N)CC1	3.5µM*	-95*	2µM*	10%	?
CCOC(=O)C(C)(C)Sc1ncnc2nc[nH]c12	0%	-14	-13%	11%	-4%
COc1ccc(N/C=C/C(=O)c2sc(-c3ccccc3)nc2C)cc1	10µM*	-61*	?	-31%	?
Cc1nc2sccn2c1-c1csc(NCc2ccccc2)n1	11µM*	-72*	?	·	?
COc1ccc(C2=C(Nc3ccc(Br)c(C)c3)c3ccccc3C2=O)cc1	·	5	-14%	28µM*	-7%
O=C(Nc1nc2cc3c(cc2s1)OCO3)C1CC1	10µM*	-15	-12%	1%	-7%
COc1ncnc2c1sc1nc(-c3ccccc3)c3c(c12)CCCC3	13%	?	·	-23%	·
C[C@@H]1[C@@H](Sc2ccccc2)CC(=O)O[C@@H]1c1ccc(-c2ccccc2)cc1	?	?	?	0%	2.5µM*
Cc1nn(-c2ccccc2)c(C)c1/C=N/n1c(-c2ccncc2)n[nH]c1=S	5%	-74*	-10%	-9%	-2%
CCOC(=O)C1=C(C)NC2=C(C(=O)CC(c3ccc(OC)c(OC)c3)C2)C1c1ccc(C)o1 (centres undefined)	13µM*	-32	-3%	?	-6%
COC(=O)c1[nH]c2ccc(C)cc2c1NC(=O)CN1CCC(C)CC1	?	-30	-26%	?	-19%
CCN(CC)c1ccc(/C=N/NC(=O)c2nnn(-c3nonc3N)c2C(C)C)c(O)c1	1.1µM*	-102*	2.5µM*	0%	?
CC(=O)N1c2ccc(S(=O)(=O)N3CCC(C(=O)Nc4cccc(C)c4)CC3)cc2CC1C (centres undefined)	?	-68*	-1%	?	-3%
Cc1cccc(C)c1NC(=O)CSCC(=O)O	13%	-15	·	-5%	-7%
CC(C)Cn1c(=O)c2ccccc2n2c(CCC(=O)Nc3ccc(F)c(F)c3)nnc12	·	34	i	-11%	-15%
CC(=O)N/N=C/c1c(C)[nH]n(-c2ccccc2)c1=O	6%	6	i	-10%	8%
Cc1cccn2c(=O)c(/C=C(\C#N)C(=O)NC3CCS(=O)(=O)C3)c(Oc3ccc(F)cc3)nc12 (centres undefined)	-1%	15	-6%	28µM*	-10%
Cc1ccc(-n2c3c(c(=O)[nH]c2=O)C(NC(=O)C(C)(C)C)(C(F)(F)F)C(=O)N3)cc1 (centres undefined)	·	7	0%	6%	2%
SMILES	HCV inhibitor	HCMV inh	Vaccinia mCherry	FMDV inh	Vaccinia Venus
Cc1c(Cl)cccc1NC(=O)Cn1c(=O)nc(-c2ccccc2)c2ccccc21	·	-87*	i	10µM*	-22%
CCOc1ccc(S(=O)(=O)N(CC(=O)NCCc2ccc(OC)c(OC)c2)c2ccccc2)cc1	·	5	?	?	?
CCOC(=O)c1nn(-c2ccc(C)cc2)cc1O	-3%	64	-13%	2%	-15%
CSc1ccc(C2c3[nH]c4ccccc4c3CCN2C(=O)CCc2ccccc2)cc1 (centres undefined)	·	-79*	-5%	2%	7%
O=C(COc1ccc(Br)cc1CO)Nc1ccc(S(=O)(=O)N2CCCC2)cc1	?	?	-14%	35µM*	-26%
CC(C)C[C@H]1CN(CCCC[C@H]2CNC(=O)C(=O)N2CCC2CCCCC2)C(=O)C(=O)N1CCC1CCCCC1	·	-108*	?	35µM*	?
CN(C)CCNC(=O)c1ccc(Cn2c(=O)c3cccn3c3cccnc32)cc1	·	?	-12%	-12%	-6%
COc1cc(NC(=S)NC(=O)c2ccc(C(C)(C)C)cc2)ccc1NC(=O)c1cccs1	?	-97*	?	-12%	8%
O=C(NCCc1nc2ccccc2[nH]1)c1cccc(Br)c1	?	-70*	-11%	-24%	-8%
COc1ccc(CCN2CCC(Nc3nc4ccccc4n3Cc3ccc(F)cc3)CC2)cc1	16µM*	·	11µM*	0%	10µM*
COc1ccc(CCNCCN2CCOCC2)cc1	-5%	-19	·	4%	·
Cc1ccc2c(c1)[C@@H]1[C@H](CO2)[C@H](c2ccccc2)[C@@]2(C)C(=O)N[C@H](C)C(=O)N12	4%	2	i	-10%	-4%
O=C(NCc1ccc(F)c(F)c1)C1Cc2c(-c3ccc4c(c3)OCO4)ccnc2O1 (centres undefined)	·	?	i	-26%	-12%
Cc1cccc(C(=O)Nc2nnc(S(=O)(=O)N(C)Cc3ccc(Cl)cc3)s2)c1	·	?	-7%	-14%	-13%
COc1ccc2c(c1)[C@@H](NC(=O)OCc1ccccc1)[C@H](C)[C@@H](c1ccccc1)N2	·	13	·	·	·
Cc1ccc(Cc2nc(-c3ccccn3)no2)cc1	1%	38	-22%	15%	-7%
CN(c1ccccc1)S(=O)(=O)c1cccc(NC(=O)COc2cccc([N+](=O)[O-])c2)c1	?	?	-15%	?	-6%
O=C(Nc1ccc2c(c1)N(S(=O)(=O)c1cccs1)CCC2)c1c(F)cccc1F	?	-36	?	28%	-14%
CN(C(=O)CCCN1C(=O)c2cccc3cccc(c23)C1=O)c1ccccc1	?	-62*	-21%	?	-7%
COc1ccc2cc(-c3csc(-c4cccnc4)n3)ccc2c1	-8%	94	·	30%	-12%
Cc1nc2ncccn2c1-c1csc(Nc2ccccc2)n1	11µM*	42	-24%	?	?
Cc1c(CCNC(=O)c2c(F)cccc2F)sc2nc(-c3ccc(F)cc3)nn12	·	-14	1%	?	-9%
Cc1cc(C)nc(SCC(=O)Nc2ccnc3ccccc23)n1	1.8µM*	-89*	?	?	-10%
COc1ccc(NC(=O)COCC(=O)Nc2ccc(C)cc2)cc1	21%	-19	·	4%	·
OC(CN1CCN(Cc2ccc3c(c2)OCO3)CC1)c1c[nH]c2ccccc12 (centres undefined)	?	-88*	-10%	0%	-13%
Cc1cc(NC(=O)c2ccc(C)s2)n(-c2nc3ccccc3[nH]2)n1	?	-74*	-11%	13%	?
COc1cccc(CN(C)CC(=O)Nc2cccc(C(F)(F)F)c2)c1OC	10µM*	-31	-2%	?	-11%
